# Assay outcomes from PubChem BioAssay.
# TNAP act mid DEA – human TNAP enzyme activators, primary screen, biochemical, luminescent, intermediate phosphate acceptor level; activation factor at 20 µM; AID 813, 2007; Alkaline phosphatase, tissue-nonspecific isozyme (Homo sapiens), P05186; purified TNAP, CDP-star luminescence, 100 mM DEA, 30 min; hits give high values; scale: 0 levamisole-inhibited, 1 vehicle-only enzyme; 64,000 tested, under 10 active;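 active = activation factor of at least 2 at 20 µM, relative to controls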
# DAT uptake mod – changed hDAT dopamine uptake under cocaine IC80, either direction, primary screen, cocaine antagonist project, cell-based, LLC-PK1 hDAT, [14C]-dopamine uptake, MLSMR; B-score at 10 µM; LLC-PK1 hDAT cells, [14C]-dopamine uptake with cocaine IC80; actives deviate in either direction; 110,000 compounds, 1.3% hits; AID 449768, 2010;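 active = Z score or B-score, a plate-position-corrected score, falls beyond the plate's 99.7% confidence bounds, in either direction; inactive = both scores lie inside the 99.7% bounds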;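 note: scored against the spread of the other compound wells on the same plate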
# Target sequence (Q01959 whole entry, looked up): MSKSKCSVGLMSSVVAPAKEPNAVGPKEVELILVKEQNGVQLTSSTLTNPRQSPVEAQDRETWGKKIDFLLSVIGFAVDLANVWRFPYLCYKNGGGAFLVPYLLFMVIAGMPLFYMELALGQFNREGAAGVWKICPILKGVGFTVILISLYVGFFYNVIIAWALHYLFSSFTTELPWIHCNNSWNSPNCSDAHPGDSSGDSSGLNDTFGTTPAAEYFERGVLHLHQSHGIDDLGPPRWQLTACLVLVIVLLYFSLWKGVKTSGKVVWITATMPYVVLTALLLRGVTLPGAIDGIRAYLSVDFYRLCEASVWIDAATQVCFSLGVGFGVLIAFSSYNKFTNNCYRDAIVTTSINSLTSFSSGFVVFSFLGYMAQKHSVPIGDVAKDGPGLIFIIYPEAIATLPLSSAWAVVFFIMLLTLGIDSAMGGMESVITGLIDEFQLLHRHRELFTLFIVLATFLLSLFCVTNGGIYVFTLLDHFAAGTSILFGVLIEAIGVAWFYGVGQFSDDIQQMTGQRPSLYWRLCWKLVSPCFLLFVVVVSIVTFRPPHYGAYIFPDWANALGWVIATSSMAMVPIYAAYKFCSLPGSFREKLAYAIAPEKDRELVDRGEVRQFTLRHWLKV
# Cav3 T inh – Cav3.2 calcium influx blockers – cell-based, Fluo-4 calcium fluorescence, FDSS, MLSMR library, primary screen. Voltage-dependent T-type calcium channel subunit alpha-1H (Homo sapiens), O95180. Cav3.2-expressing cells; hits give low values. B-score at 10 µM. 100,000 compounds, 4% hits. AID 449739, 2010;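 active = single-dose well whose peak fluorescence ratio is a statistical outlier from its plate by either plate-standardised score or position-corrected B-score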
# PostGolgi yeast – phenotypic screen on post-Golgi transport, primary screen. post-Golgi transport phenotypic cell assay. inhibition, % at 10 µM. 98,000 compounds, 0.9% hits. AID 739, 2007;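 note: yeast cells grown in 1536-well plates; yeast grown about 18 h at 30C before absorbance read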
# Smad3 FoxH1 inh – Smad3/FoxH1 peptide binding inhibitors, primary screen, biochemical, TR-FRET; inhibition, % at 25 µM; TR-FRET Smad3/Dy647-FoxH1 peptide binding, europium anti-His; 88,000 compounds, 0.29% hits;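 active = compounds that reduce the energy-transfer binding signal between the protein and its labelled peptide by more than half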;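 note: 0% = Smad3 plus labelled peptide maximal FRET and 100% = peptide-only background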
# PostGolgi ctrl – growth inhibition of yeast control strain, primary screen, counter-screen for post-Golgi transport modulator project. inhibition, % at 10 µM. AID 738, 2007. efflux-deficient yeast background strain, growth absorbance A615, 16 h. 98,000 compounds, 5% hits
# An asterisk follows results filed as active; x = no result given. Sampled rows, rich in hits. Any-hit rate of the full collection: about 8.7%. Cut-off read from the data, not from the text of the source, unless noted: active = inhibition above about 30%; inactive = the rest.
SMILES,TNAP act mid DEA,DAT uptake mod,Cav3 T inh,PostGolgi yeast,Smad3 FoxH1 inh,PostGolgi ctrl
CCCC(=O)Nc1cc(-c2nnc(OC)c3ccccc23)ccc1N1CCCCC1,x,x,x,16.5,x,42.8*
c1ccc(Nc2ncnc3sc4c(c23)CCC4)cc1,x,-0.387,-1.61,-1.9,x,6.3
Cc1ccc(N(C(=O)c2ccncc2)C2C=CS(=O)(=O)C2)cc1 (stereo not given),0.9,0.0454,0.718,12.0,-5.1,-4.7
CCOC(=O)C1CCCN(c2cc(C)nc3cc(-c4ccc(F)cc4)nn23)C1 (stereo not given),0.9,-0.0238,-2.18,0.3,0.4,42.4*
CS(=O)(=O)N(CC(=O)N1CCN(c2cccc(Cl)c2)CC1)C1CCCCC1,0.8,0.775,-0.197,-5.4,-4.2,27.3
CC1CC(N(C(=O)c2ccccc2Cl)c2ccccc2)c2ccccc2N1 (stereo not given),x,x,x,3.2,x,38.6*
CCOC(=O)N1CCC(N(CCCOC)C(=O)Nc2cccc(OC)c2)CC1,0.9,-0.38,1.39,2.6,3.7,16.7
Cc1cc(NC(=O)COC(=O)CSCc2ccc(Cl)c(Cl)c2)no1,0.9,0.483,-0.533,-3.3,-5.2,7.6
COc1ccc(-n2c(SCC(=O)Nc3cc(C)on3)nc3ccc(O)cc3c2=O)cc1OC,1,0.857,-1.48,-9.5,x,-0.6
CN(C)c1nc(SCc2ccc(Cl)cc2)nc2c1CCCC2,x,-0.206,0.441,11.9,x,36.9*
C/C(=N/NC(=O)c1ccco1)c1cccc(NC(=O)c2ccc(C)o2)c1,x,0.416,0.538,-3.0,x,3.8
O=C(CSc1ccc(Cl)cc1)N1CCN(c2c(Cl)cccc2[N+](=O)[O-])CC1,x,1.35,-2.88,41.1*,x,29.3
CCOC(=O)c1ccccc1NC(=O)CSc1nnc(Cc2cccn2C)n1-c1ccc(F)cc1,1,1.2,-5.47*,-4.2,-5.2,10.2
CC1CN(Cc2nc3c(c(=O)n(C)c(=O)n3C)n2CCCc2ccccc2)CC(C)O1 (stereo not given),x,-0.776,2.3,x,9.3,x
COc1ccc2cc(C#N)c(N3CCN(Cc4nnnn4CCC(C)C)CC3)nc2c1,0.9,1.11,-0.998,-3.4,-4.2,33.5*
Cc1ccc(NC(=O)CSc2nnc(Cc3cccn3C)n2-c2ccc(F)cc2)c(C)c1,1,-0.966,-10.2*,3.2,13.2,10.7
CCOC(=O)N1CCN(C(=O)COc2cc(=O)n(CC)c3ccccc23)CC1,0.9,0.863,1.42,1.8,-13.6,5.8
CCN1CCN(c2cc(C)c3cc(NC(=O)Cc4ccc(OC)c(OC)c4)ccc3n2)CC1,1,3.09*,0.016,-0.3,12.1,4.0
Cc1ccc(NC(=O)c2cc(S(=O)(=O)c3ccccc3)ccc2Cl)cc1,x,-0.274,-5.39*,-3.7,x,16.3
CCCSc1nc(N2CCOCC2)c2c(c1C#N)CCCC2,0.9,0.611,-6.56*,-9.5,-4.7,28.4
O=C(NCCc1csc(-c2ccccc2)n1)c1ccc(Br)o1,x,0.199,-3.31,-5.6,8.5,34.5*
CC12CCC(C(=O)NCc3cccnc3)(OC1=O)C2(C)C (stereo not given),1,-0.271,0.0412,-2.6,9.3,8.6
O=C(CNS(=O)(=O)c1ccc(Br)s1)N1CCN(c2ncccn2)CC1,1,1.21,1.84,-2.9,-5.3,10.7
CCc1nnc(N2CCN(c3ncnc4c3oc3ccccc34)CC2)s1,1,-0.189,1.78,5.2,8.4,2.0
COc1ccc(OC)c(NC(=O)CSc2nnc(C3CCCCC3)n2-c2ccccc2)c1,x,1.67,-7.35*,x,0.3,x
SMILES,TNAP act mid DEA,DAT uptake mod,Cav3 T inh,PostGolgi yeast,Smad3 FoxH1 inh,PostGolgi ctrl
Cc1cc(C)c2nc(-c3ccccn3)cc(C(=O)NCc3ccco3)c2c1,1,0.000873,-1.68,1.2,5.8,19.2
Brc1ccc2c(c1)C(c1ccc(N3CCOCC3)cc1)=NNC(c1cccs1)=N2,x,0.536,-1.83,4.5,x,12.2
CCN(CC)c1ccc(/C=C(/C#N)c2nc3ccccc3[nH]2)c(OC(C)C)c1,x,2.03,-3.47*,2.0,x,11.1
O=C(NCCCN1CCCC1)Nc1cccc2ccccc12,0.9,x,x,13.9,7.6,11.2
CC(=O)Nc1ccc2c(c1)/C(=C/c1ccc([N+](C)(C)C)cc1)c1ccccc1-2,x,x,x,x,93.1*,x
CC(=O)NC(C)C(=O)OCC(=O)c1ccc(Cl)s1 (stereo not given),0.9,-0.703,0.0545,25.3,8.3,35.9*
COc1cc(/C=c2\sc3n(c2=O)CCCN=3)ccc1O,x,-0.648,0.369,-8.2,10.2,7.9
CCOC(=O)C(C(=O)Nc1ccccc1)C1CCCCC1 (stereo not given),1,-0.524,-1.18,0.0,-3.4,-2.3
CCCC1=C(C(=O)OCC)C(c2ccc(NC(C)=O)cc2)NC(=O)N1 (stereo not given),1.1,-0.334,0.187,-3.9,13.9,17.6
COc1ccc(-n2c(SCC(=O)Nc3sc4c(c3C#N)CCCC4)nnc2-c2ccccc2OC)cc1,x,3.04,-6.31*,x,1.7,x
CCOC(=O)Cc1csc(NC(=S)NC(=O)c2ccccc2C)n1,x,0.851,-1.37,-4.0,x,0.3
COc1cccc(NC(=O)CN2CCN(S(=O)(=O)c3ccc(C(C)C)cc3)CC2)c1,1,0.995,-7.27*,-9.6,x,17.9
Cc1cc(N2CCCCC2)nc2ccc(NC(=O)c3ccc(Br)o3)cc12,x,0.409,-4.92*,4.8,24.0,-21.5
O=C(O)CCC1=C2c3ccccc3CCN2C(=O)CC1,0.9,-0.253,-0.0299,-4.0,-5.6,28.3
CC(C)(C)OC(=O)Cn1c(=O)cnc2ccccc21,x,-0.724,-0.038,4.4,5.8,6.4
O=C(CCn1c(=O)[nH]c2ccsc2c1=O)N1CCN(c2cccc(Cl)c2)CC1,0.9,1.23,-5.91*,-0.8,9.2,25.9
O=C(Cn1ncc2c1-c1ccccc1OC2)N(Cc1ccco1)C1CCCCC1,1,-0.232,-2.3,0.8,1.1,32.4*
O=C(NCCc1ccccc1)[C@@H]1CC=C[C@@H]2CCN(Cc3ccc(Cl)c(Cl)c3)C(=O)[C@@H]21,x,3.19*,-2.18,x,x,x
N[C@@]12CCc3nonc3[C@]1(O)CC(c1ccccc1)=[N+]2[O-],0.9,-0.292,1.23,-12.8,2.0,6.0
CC(C)(C)C(=O)COC(=O)CNC(=O)c1ccc(Oc2ccccc2)cc1,x,1.58,-3.75*,6.3,3.3,-0.4
